Source: PubChem BioAssay
LYPLA2 inh – LYPLA2 inhibitors, primary screen, counter-screen for PME1 inhibitor project, biochemical, fluorescence polarization, FP-Rh probe ABPP; recombinant LYPLA2; inhibition, % at 5.9 µM; 0.38% of 320,000 active;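 active = inhibition above the screen-wide mean plus 3 SD, limit set per campaign, cut at about 26% in these data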;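 note: 0% = LYPLA2 with DMSO and 100% = wells lacking LYPLA2 enzyme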
Fam108B counter – mouse Fam108B serine hydrolase inhibitors, primary screen, counter-screen for RBBP9 inhibitor project, biochemical, fluorescence polarization. 0.33% of 300,000 active. inhibition, % at 9.51 µM. recombinant Fam108B, FP-Rh probe fluorescence polarization;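 active = inhibition above the screen mean inhibition plus 3 SD, computed separately per campaign, cut at about 18% in these data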;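 note: inhibitors lower polarization as less probe binds the enzyme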
LYPLA1 inh – LYPLA1 inhibitors, primary screen, counter-screen for PME1 inhibitor project, biochemical, fluorescence polarization, FP-Rh probe ABPP | recombinant LYPLA1 | inhibition, % at 5.9 µM | 0.16% of 320,000 active | AID 2174, 2009;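 active = inhibition above the mean of all tested compounds plus 3 SD, set per campaign, cut at about 14% in these data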;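 note: inhibitors block serine hydrolase probe labeling of LYPLA1 so polarization falls; 0% = enzyme with DMSO and 100% = wells lacking LYPLA1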
Target sequence (O75608 whole entry, looked up): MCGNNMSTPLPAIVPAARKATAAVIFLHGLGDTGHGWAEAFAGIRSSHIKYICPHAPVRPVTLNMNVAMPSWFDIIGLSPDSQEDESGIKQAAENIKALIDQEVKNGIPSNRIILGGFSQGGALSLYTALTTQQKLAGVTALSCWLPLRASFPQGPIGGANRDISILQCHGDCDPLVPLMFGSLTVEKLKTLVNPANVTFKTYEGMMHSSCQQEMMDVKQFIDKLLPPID
PP5 primary – PP5 phosphatase inhibitors, primary screen, biochemical, fluorescence | inhibition, % at 6.7 µM | Serine/threonine-protein phosphatase 5 (Homo sapiens), P53041 | purified PP5c, OMFP substrate fluorescence | 0.18% of 320,000 active;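 active = inhibition above the campaign's mean inhibition across all tested compounds plus 3 SD, cut at about 9.5% in these data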;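 note: 0% = DMSO only and 100% = 100 µM cantharidin control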
PP1 inh – PP1-alpha phosphatase inhibitors, primary screen, counter-screen for PP5 inhibitor project, biochemical, fluorescence, OMFP substrate, single point; Serine/threonine-protein phosphatase PP1-alpha catalytic subunit (Homo sapiens), P62136; purified PP1alpha; inhibition, % at 6.7 µM; 0.9% of 320,000 active; AID 2235, 2010;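 active = inhibition above the mean inhibition of all tested compounds plus 3 SD, computed separately for each screening campaign, cut at about 15% in these data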
Target sequence (P62136 whole entry, looked up): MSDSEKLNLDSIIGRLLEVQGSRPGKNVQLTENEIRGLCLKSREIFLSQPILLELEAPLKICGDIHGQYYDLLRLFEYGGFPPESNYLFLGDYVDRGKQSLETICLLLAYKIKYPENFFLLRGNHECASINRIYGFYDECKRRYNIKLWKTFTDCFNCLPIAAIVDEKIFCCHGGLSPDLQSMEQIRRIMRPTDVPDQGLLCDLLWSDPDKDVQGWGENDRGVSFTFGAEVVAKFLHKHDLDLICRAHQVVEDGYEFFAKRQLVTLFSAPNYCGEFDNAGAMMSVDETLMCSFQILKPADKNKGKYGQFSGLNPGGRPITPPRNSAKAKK
PME-1 primary – PME-1 inhibitors via competitive probe labeling, primary screen, biochemical, fluorescence polarization, FP-Rh probe, HTS; Protein phosphatase methylesterase 1 (Homo sapiens), Q9Y570; recombinant PME-1; inhibition, % at 5.9 µM; 0.53% of 320,000 active;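 active = inhibition above the campaign mean of all compounds plus 3 SD, cut at about 26% in these data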;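 note: competitive labeling of PME-1 active site by serine hydrolase directed probe; 0% = PME-1 with DMSO and 100% = wells lacking PME-1 enzyme; inhibitors block probe labeling so polarization falls and inhibition rises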
PP1 confirm – PP1 phosphatase inhibitors, confirmation, biochemical, fluorescence, OMFP substrate, triplicate; shares compounds with PP1 inh; AID 2358, 2010; inhibition, % at 6.7 µM; 52% of 1,900 active; purified PP1alpha;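 active = mean PP1 inhibition above a set limit taken from the earlier primary screen, cut at about 15% in these data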
PP5 counter – PP5 phosphatase inhibition by PP1 hits, confirmation, counter-screen for PP1 inhibitor project, biochemical, fluorescence, triplicate; inhibition, % at 6.7 µM; purified PP5c, OMFP fluorescence; 4% of 1,900 active; shares compounds with PP1 inh;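 active = mean PP5 inhibition over triplicate wells above about 9.5% taken from the earlier PP1 screen, limit read from the data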
* = called active by the depositor; · = no result shown. This is a sample that favours compounds with a hit; in the whole collection about 1.8% have one here.

SMILES	LYPLA2 inh	Fam108B counter	LYPLA1 inh	PP5 primary	PP1 inh	PME-1 primary	PP1 confirm	PP5 counter
COc1cc(/C=N/Nc2nnc3c(n2)[nH]c2ccccc23)ccc1O	3.2	6.0	-3.1	-0.5	8.6	7.5	·	·
COc1ccc(CC(=O)Nc2c3c(nn2-c2ccccc2C)CS(=O)C3)cc1 (stereo unspecified)	3.0	-0.3	-2.9	-0.1	21.9*	-2.5	0.5	-1.1
CCn1cc(C(=O)O)c(=O)c2cc(F)c(N3CCN(C(=S)NC(=O)c4ccccc4Cl)CC3)cc21	-3.5	1.0	-0.3	0.6	-1.1	-3.0	·	·
CCCCCCSc1ccc([C@H]2N[C@@](CC(C)C)(C(=O)OC)[C@H]3C(=O)N(C)C(=O)[C@@H]23)cc1OC	0.0	-2.8	-1.7	5.7	5.3	4.0	·	·
COc1cnc(-c2ccccn2)nc1Oc1ccccc1Cl	-0.6	-1.2	-4.0	-0.9	30.1*	-12.2	38.0*	0.9
Cn1c(=O)c(C(=O)NNC(=O)c2ccccc2F)c(O)c2ccccc21	-8.8	1.0	-4.0	-0.6	18.4*	3.5	6.0	-3.8
COc1ccccc1NC(=O)C1CCCN1C(=O)Nc1ccc(F)cc1 (stereo unspecified)	-2.5	-3.2	1.9	-3.0	-3.1	-5.2	·	·
CCCn1c(=O)c(C(=O)NNC(=O)c2cccc([N+](=O)[O-])c2)c(O)c2ccccc21	-4.6	7.2	2.4	0.1	19.8*	-0.1	19.2*	-0.9
CCOC(=O)c1c(C)[nH]c(C(=O)OC/C(O)=C(\C#N)c2nc3ccccc3[nH]2)c1C	-10.1	-0.1	-7.4	0.4	19.7*	4.8	9.7	1.4
COc1cc([N+](=O)[O-])cc(/C=N/NC(=O)C(C)Nc2cccc3ccccc23)c1O (stereo unspecified)	7.2	8.0	3.0	1.6	22.8*	4.4	33.1*	-1.9
CCCSc1nnc(NC(=O)c2ccco2)s1	-7.1	2.1	-1.9	1.8	3.9	0.5	·	·
CNC(=O)/C(C#N)=C/c1ccc(-c2ccc(Cl)cc2)o1	-17.0	-14.1	-6.3	4.3	20.1*	-15.4	15.8*	-3.4
Cc1sc(NC(=O)c2ccco2)nc1-c1ccccc1	-7.7	-3.7	-2.5	1.8	-4.0	-3.1	·	·
CCN1CCN(Cc2ccc(NC(=O)c3cc(NC(=O)c4cncc(-c5cccs5)c4)cc(OC)c3)cc2C(F)(F)F)CC1	-106.0	-49.0	-57.3	3.7	19.5*	-79.6	-23.2	0.5
O=C(O)CSc1nnc(COc2ccc(Br)cc2)n1-c1ccccc1	0.6	6.4	0.6	1.9	30.7*	-1.8	2.6	2.0
CC(=O)NC(CC(=O)Nc1ccc2c(c1)OCCO2)c1ccccc1 (stereo unspecified)	4.5	1.0	-3.3	-3.6	-4.4	2.7	·	·
COC(=O)c1ccccc1NC(=O)c1ccc(COc2cccc3ccccc23)o1	-8.9	-9.5	-12.2	4.2	24.7*	-14.0	18.9*	-1.0
O=C(Cn1cc([N+](=O)[O-])cn1)N1CCN(Cc2ccc3c(c2)OCO3)CC1	11.7	2.1	-2.2	1.1	-1.5	-1.3	·	·
Clc1ccc(C(Cn2ccnc2)OCc2c(Cl)cccc2Cl)c(Cl)c1 (stereo unspecified)	-2.5	-2.2	-0.4	5.1	25.6*	7.2	18.4*	-2.9
O=C(N/N=C/c1cc(Br)cc([N+](=O)[O-])c1O)c1ccc(NC(=O)c2ccc(F)cc2)cc1	-14.7	7.7	-6.2	2.8	21.7*	3.1	35.1*	0.2
C#CCOCCOCCOCCNc1nc(N2CCN(C(=O)Cn3cc(CCCN=C(N)N)nn3)CC2)nc(N2CCN(C(=O)[C@H]([C@@H](C)CC)n3cc(CCCCN)nn3)CC2)n1	-1.4	-3.8	1.1	1.5	-3.0	-9.6	·	·
COc1cc([N+](=O)[O-])cc(/C=N\NC(=O)C2COc3ccccc3O2)c1O (stereo unspecified)	2.7	6.6	0.9	-0.2	32.3*	-2.7	25.9*	-3.0
CC1CCN(c2c(NCc3ccc(C(=O)N4CCN(C5CCCCC5)CC4)cc3)c(=O)c2=O)CC1	10.2	5.5	3.0	2.1	-0.2	-5.3	·	·
CCCCc1ccc(C2C3=C(CC(C)(C)CC3=O)NC3=C2C(=O)c2ccccc23)cc1 (stereo unspecified)	-6.3	18.1	-12.0	2.5	4.3	21.5	·	·
Cc1ccc(NC(=O)COC(=O)CCC2CCCC2)c(Br)c1	-1.6	·	-0.2	0.7	0.0	0.6	·	·
SMILES	LYPLA2 inh	Fam108B counter	LYPLA1 inh	PP5 primary	PP1 inh	PME-1 primary	PP1 confirm	PP5 counter
C/C(=N\OC(=O)c1ccc(F)cc1)c1nccs1	1.6	-2.0	-1.2	0.8	3.1	-4.0	·	·
Cc1ccc(N=Nc2ccc(O)c(P(=O)(c3ccccc3)c3ccccc3)c2)cc1	-2.2	8.7	-3.2	2.2	18.5*	4.5	15.7*	-3.5
CC(C)C(=O)NC(c1ccccc1)c1cc([N+](=O)[O-])c2cccnc2c1O (stereo unspecified)	-3.7	7.5	-5.0	3.5	29.2*	4.2	13.2	11.1*
CCN1CCN(c2cc(N3CCN(C(=O)c4ccco4)CC3)c3c4c(onc24)-c2ccccc2C3=O)CC1	7.5	-28.4	11.1	3.9	7.7	1.9	·	·
CN1CCN(C(c2ccccn2)c2cc(Cl)c3cccnc3c2O)CC1 (stereo unspecified)	4.0	4.4	0.8	9.3	72.3*	-2.7	58.6*	6.0
Cc1ccc(C)c(Nc2c([N+](=O)[O-])cc(C(=O)N3CC(=O)Nc4ccccc43)cc2[N+](=O)[O-])c1	6.4	-1.9	1.2	3.6	4.7	7.3	·	·
CC(C)(CS(=O)(=O)[O-])NC(=O)CC[N+](C)(C)CCO	5.0	3.4	2.0	4.2	70.5*	0.2	55.8*	-3.7
CCCCC(=O)NC(c1ccccc1)c1ccc2cccnc2c1O (stereo unspecified)	5.9	-0.2	0.8	1.8	21.3*	6.4	12.9	-5.2
Cc1ccc(S(=O)(=O)CCC(=O)OCC(=O)c2cc(C)ccc2C)cc1	0.8	-0.6	-1.9	-0.8	-1.4	3.2	·	·
O=C(Nc1ccc(Cl)c(Cl)c1)Nc1ccc(N2CCCC2)c(S(=O)(=O)Nc2ccccc2Cl)c1	-28.7	16.3	-28.9	2.9	17.8*	15.0	13.8	-0.4
NS(=O)(=O)c1ccc(CCNC(=O)CCNS(=O)(=O)c2ccccc2C(F)(F)F)cc1	-1.7	·	-1.6	1.0	-3.0	6.2	·	·
CCOc1ccccc1OCCCC(=O)Nc1cccc(-n2cnnn2)c1C	8.4	·	-0.9	-1.8	-1.5	2.9	·	·
